According to the supplement of paper PMC10498489:
The whole screen tested about 2,300 compounds, of which about 330 (14%) showed activity. The list is a sample of the results. A number with no mark means an inactive call.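 How the source made its calls: active = median modified Z-score above 1.96; inactive = 1.96 or below.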

Each compound was assayed on HepG2 Srxn1-GFP reporter cells (+30 nM CDDO-Me) (assay: Srxn1-GFP intensity median modified Z-score relative to plate median; higher = stronger NRF2 / oxidative stress reporter activation, active = hit call of the paper). Conditions: 10 µM; exposure time: 24h.
In short: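 Values give the median, over replicates, of the modified Z-score of GFP intensity on each plate. HepG2 Srxn1-GFP BAC reporter cells were co-treated for 24 h with an NRF2 activator at 30 nM and compound at 10 μM (≤0.1% DMSO) in three replicate plates, then analysed per cell for cytoplasmic GFP on confocal images with at least 100 cells. Scaling used 1.4826 × median absolute deviation.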
With Cc1cc(=O)n(-c2ccccc2)[nH]1 [euspeclibcmpd1143] the “Srxn1-GFP intensity median modified Z-score” value was -0.434.
CCCC[C@@H](CC)COC(=O)/C=C/c1ccc(OC)cc1 [euspeclibcmpd2186] was tested, and the “Srxn1-GFP intensity median modified Z-score” value was 1.35.
With C[C@@H]1O[C@@H](OC[C@H]2OC(Oc3c(-c4ccc(O)c(O)c4)oc4cc(O)cc(O)c4c3=O)[C@H](O)[C@@H](O)[C@@H]2O)[C@H](O)[C@H](O)[C@H]1O (stereo partly drawn) [euspeclibcmpd2149] the “Srxn1-GFP intensity median modified Z-score” value was -0.139.
CC(=O)C12OC(C)(c3ccccc3)OC1CC1C3CC=C4CC(=O)CCC4(C)C3CCC12C (configuration not stated) [euspeclibcmpd1961] was tested, and the “Srxn1-GFP intensity median modified Z-score” value was 5.88 (active).
With CCCNCCCCCC[N+](C)(C)C [euspeclibcmpd616] the “Srxn1-GFP intensity median modified Z-score” value was 1.43.
In the case of [O-][n+]1cccc(CO)c1 [euspeclibcmpd1263], the “Srxn1-GFP intensity median modified Z-score” value is reported as -0.263.
O=C(Nc1ccccc1)OCC(CN1CCCCC1)OC(=O)Nc1ccccc1 (configuration not stated) [euspeclibcmpd499] was tested, and the “Srxn1-GFP intensity median modified Z-score” value was -0.575.
For COc1c(-c2ccccc2)oc2cc(O)cc(O)c2c1=O [euspeclibcmpd2295], the “Srxn1-GFP intensity median modified Z-score” value was -0.0938.
CC(=O)N[C@@H]1[C@@H](OC(C)C(=O)O)[C@H](O)[C@@H](CO)O[C@H]1O (some centres not stated) [euspeclibcmpd2433] was tested, and the “Srxn1-GFP intensity median modified Z-score” value was -0.153.
In the case of CCCCCCCCCCCCCCCC[N+](C)(C)CCN(Cc1ccc(OC)cc1)c1ncccn1 [euspeclibcmpd626], the “Srxn1-GFP intensity median modified Z-score” value is reported as 1.67.
With O=C(O)CN1C(=O)c2cccc3cccc(c23)C1=O [euspeclibcmpd433] the “Srxn1-GFP intensity median modified Z-score” value was 2.2 (active).
For C[C@@H]1CC[C@@]2(OC1)O[C@H]1CC3C4CC[C@H]5C[C@@H](O)CC[C@]5(C)C4CC[C@]3(C)[C@H]1[C@@H]2C (stereo partly drawn) [euspeclibcmpd2432], the “Srxn1-GFP intensity median modified Z-score” value was -0.319.
For CON=C(C(=O)NC1C(=O)N2C(C(=O)O)=C(COC(N)=O)CSC12)c1ccco1 (configuration not stated) [euspeclibcmpd2072], the “Srxn1-GFP intensity median modified Z-score” value was -0.532.
Cn1c(=O)c2nc(Br)[nH]c2n(C)c1=O [euspeclibcmpd2124] was tested, and the “Srxn1-GFP intensity median modified Z-score” value was -0.455.
For O=c1c(-c2cc(O)c(O)c(O)c2)coc2cc(O)c(O)c(O)c12 [euspeclibcmpd1958], the “Srxn1-GFP intensity median modified Z-score” value was -0.398.
With OCCc1ccccc1 [euspeclibcmpd771] the “Srxn1-GFP intensity median modified Z-score” value was -0.962.
For CC1CC[C@@]23CC[C@]4(C)[C@@](CCC5[C@@]6(C)CCC(=O)C(C)(C)C6CC[C@]54C)(OC2=O)C3C1C (some centres not stated) [euspeclibcmpd1366], the “Srxn1-GFP intensity median modified Z-score” value was -0.221.
